Inconclusive results are not listed. Active and inactive are the calls of the source. Calls come from the whole dose curve; as a rule, active = well fitted curve in the direction sought with a large enough effect; inconclusive = small, poorly fitted or top-dose-only effect, or another doubt; inactive = no such curve, though single readings can be large; an effect the other way counts as inactive or inconclusive.
Assays:
[1] = MultiTox-Fluor Cytotoxicity Assay - LYMP1-001 - Dead Cells (AID 946); settings: LYMP1-001 lymphoblastoid cells, dead-cell protease fluorescence; series mostly up to 92.2 µM
Outline: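 AC50 from Hill fit of concentration-response; data normalized to DMSO (basal) and 15 uM tetraoctylammonium bromide (100%). LYMP1-001 lymphoblastoid cells, 2500/well, 16 hr compound at 37 C; dead-cell protease fluorescence, Ex/Em 485/520.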

[2] = MultiTox-Fluor Cytotoxicity Assay - LYMP1-001 - Live Cells (AID 947); settings: LYMP1-001 lymphoblastoid cells, live-cell protease fluorescence viability; series mostly up to 92.2 µM
[3] = Cell Viability - LYMP1-002 - Assay at 16 hr (AID 948); settings: LYMP1-002 lymphoblastoid cell viability; series mostly up to 92.2 µM
Outline: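 Seed 2500 LYMP1-002 cells per well in complete medium and hold 5 hr at 37 C. Add compound across a concentration series and incubate 16 hr at 37 C. Add CellTiter-Glo, wait 30 min at room temperature, read luminescence.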

[4] = MultiTox-Fluor Cytotoxicity Assay - LYMP1-002 - Live Cells (AID 955); settings: LYMP1-002 lymphoblastoid live-cell protease fluorescence viability; series mostly up to 46.1 µM;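 note: cells exposed to compound for 16 hours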
Outline: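 In this qHTS viability format, lymphoblastoid cells (LYMP1-002, human) received compound for 16 hr at 37 C. Fluorogenic GF-AFC cleavage by viable cells was detected at 405/510 nm after 1 h at room temperature.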

[5] = MultiTox-Fluor Cytotoxicity Assay - LYMP1-002 - Dead Cells (AID 960); settings: LYMP1-002 lymphoblastoid cells, dead-cell protease fluorescence; series mostly up to 46.1 µM; note: nearly all actives have a fitted effect of over 60% in size
Outline: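 Concentration-dependent increases in membrane-leaked protease activity are quantified in LYMP1-002 cells after 16 hr treatment; values are normalized against DMSO and tetraoctylammonium bromide (15 uM) controls and AC50 derived by Hill modeling.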

[6] = MultiTox-Fluor Cytotoxicity Assay - LYMP1-003 - Dead Cells (AID 961); settings: LYMP1-003 lymphoblastoid cells, dead-cell protease fluorescence; series mostly up to 92.2 µM; note: nearly all actives have a fitted effect of over 70% in size
Outline: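 Human lymphoblastoid LYMP1-003 cells (2500/well) were treated with compounds for 16 hr at 37 C in complete medium. Dead-cell protease release was read by bis-AAF-R110 fluorescence (Ex/Em 485/520). AC50 came from Hill fits, normalized to DMSO and 15 uM tetraoctylammonium bromide.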

[7] = MultiTox-Fluor Cytotoxicity Assay - LYMP1-003 - Live Cells (AID 962); settings: LYMP1-003 lymphoblastoid cells, MultiTox-Fluor live-cell protease fluorescence; series mostly up to 92.2 µM;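 note: cells exposed to compound for 16 hours at 37 °C; cytotoxic hits lower the live-cell protease signal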
Outline: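 Human lymphoblastoid line LYMP1-003 in complete culture medium, treated 16 hr with titrated compounds. Viable cells quantified via cell-permeant GF-AFC substrate fluorescence; AC50 derived by Hill fitting.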

[8] = Cell Viability - LYMP1-003 - Assay at 24 hr (AID 963); settings: LYMP1-003 lymphoblastoid cell viability; series mostly up to 92.2 µM
Outline: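 The lymphoblastoid line was treated with titrated compounds for 24 hours, and viable cell number estimated from luciferase-based ATP luminescence.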

[9] = Cell Viability - LYMP1-003 - Assay at 40 hr (AID 964); settings: LYMP1-003 lymphoblastoid viability; series mostly up to 92.2 µM; note: nearly all actives have a fitted effect of over 60% in size
Outline: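 Acute toxicity is scored as a concentration-dependent loss of intracellular ATP in LYMP1-003 cells (2500/well, complete medium) after 40 hr at 37 C, measured by CellTiter-Glo luminescence; AC50 values derive from standard Hill modelling.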

[10] = Cell Viability - LYMP2-003 (AID 965); settings: LYMP2-003 lymphoblastoid cell viability; series mostly up to 92.2 µM;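 note: cells exposed to compounds for 24 h before reading; nearly all actives have a fitted effect of over 50% in size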
Outline: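 Seed 2500 lymphoblastoid cells/well; incubate 5 hr, 37 C; add compounds; incubate 24 hr, 37 C; add CellTiter-Glo, 30 min RT; read luminescence. AC50 from Hill fit.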

[11] = Cell Viability - LYMP2-004 (AID 966); settings: LYMP2-004 lymphoblastoid cell viability, qHTS; series mostly up to 92.2 µM; note: nearly all actives have a fitted effect of over 65% in size
Outline: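 Viable-cell number estimated from ATP luminescence (CellTiter-Glo) in 2500 human lymphoblastoid cells/well after 24 hr at 37 C with compound. AC50 fitted to the standard Hill equation.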

[12] = Cell Viability - LYMP2-005 (AID 967); settings: LYMP2-005 lymphoblastoid cell viability; series mostly up to 92.2 µM;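 note: cells exposed to compound for 24 h at 37 °C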
Outline: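 Acute cytotoxicity is scored as a concentration-dependent drop in intracellular ATP in human lymphoblastoid LYMP2-005 cells after 24 h compound treatment. ATP is quantified by luciferase luminescence, and AC50 is derived by Hill-equation modelling.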

[13] = Cell Viability - LYMP2-009 (AID 968); settings: LYMP2-009 lymphoblastoid cell viability; series mostly up to 92.2 µM;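 note: cells exposed to compound for 24 h at 37 °C; nearly all actives have a fitted effect of over 55% in size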
[14] = Cell Viability - LYMP2-011 (AID 969); settings: LYMP2-011 lymphoblastoid cells viability; series mostly up to 92.2 µM; note: nearly all actives have a fitted effect of over 60% in size
Outline: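 Cells seeded at 2500 per well rest 5 hr before compound addition, then incubate 24 hr at 37 C. CellTiter-Glo reagent is added for 30 min at room temperature before luminescence detection.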

[15] = Cell Viability - LYMP2-013 (AID 970); settings: LYMP2-013 lymphoblastoid cells viability; series mostly up to 92.2 µM;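 note: cells exposed to compound for 24 h at 37 °C; nearly all actives have a fitted effect of over 55% in size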
Outline: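 In complete culture medium, human lymphoblastoid cells were dosed for 24 hr at 37 C, with tetraoctylammonium bromide (6.4pM to 92 uM) as positive control. Viability reflects luciferase-based ATP signal; AC50 derived from concentration-response curves.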

[16] = Cell Viability - LYMP2-015 (AID 971); settings: LYMP2-015 lymphoblastoid cell viability; series mostly up to 92.2 µM; note: nearly all actives have a fitted effect of over 55% in size
Outline: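 AC50 values reflect Hill-model fits of ATP-based luminescence (CellTiter-Glo) from a human lymphoblastoid line, 2500 cells/well, treated 24 hr at 37 C.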

[17] = Cell Viability - LYMP2-017 (AID 972); settings: LYMP2-017 lymphoblastoid cell viability; series mostly up to 92.2 µM;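 note: cells exposed to compound for 24 hours at 37 °C; nearly all actives have a fitted effect of over 55% in size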
Outline: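 In this qHTS format, lymphoblastoid cells in complete medium receive test compound for a day at 37 C before ATP content is quantified by luciferase luminescence. Reported AC50 figures come from standard Hill-equation curve fitting.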

[18] = Cell Viability - LYMP2-019 (AID 973); settings: LYMP2-019 lymphoblastoid cell line viability; series mostly up to 92.2 µM
Outline: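 AC50 values come from Hill-equation modelling of qHTS concentration-response curves, where viability is measured as luciferase-based ATP luminescence in the lymphoblastoid line after 24 hr compound exposure in complete culture medium.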

[19] = Cell Viability - LYMP2-021 (AID 974); settings: LYMP2-021 lymphoblastoid cells viability; series mostly up to 92.2 µM
Outline: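 In qHTS format, compounds are tested against 2500 lymphoblastoid cells per well for 24 h; viable cell number is inferred from ATP-driven luciferase light, and Hill-equation fitting yields AC50 values.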

[20] = Cell Viability - LYMP2-023 (AID 975); settings: LYMP2-023 lymphoblastoid cell viability; series mostly up to 92.2 µM
Outline: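 In this qHTS, ATP-based luciferase luminescence (CellTiter-Glo) is quantified in human lymphoblastoid cells after 24 hr compound treatment at 37 C; tetraoctylammonium bromide serves as positive control. Concentration-response curves are Hill-fitted to give AC50.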

Measured: Potency

Cc1cc2nc(N)sc2cc1C
inactive: all assays above

Reference: PubChem BioAssay (NCATS)
